Data taken from the supplement of paper PMC12669032.

test system: Roseburia intestinalis; assay: growth AUC relative to DMSO control (median of replicates) (fraction); higher = more growth (less inhibition), active = hit call of the paper; conditions: 20 µM; 24 h;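 active = AUC reduced over 20% with Padj below 0.05 in at least 2 of 3 replicates; inactive = otherwise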
Procedure, shortened: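 Gut bacterial monocultures were grown anaerobically at 37 °C in mGAM from a starting OD600 of 0.05 with 20 µM compound (1% DMSO), in round-bottom 96-well plates under pierced gas-permeable seals, and OD600 was read hourly for 24 h. With the minimum OD set to 0, area under the growth curve was normalised to the plate median of solvent-only wells, or to row and column medians on the industrial chemical plate. Each value is the median of three biological replicates grown on separate days.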

Growth AUC, inactive:
CC(C)CNC(=O)N1CCNC1=O 1.1
CCNc1nc(NCC)nc(OC)n1 0.993
COCC(=O)N(c1c(C)cccc1C)C(C)C(=O)O (configuration not stated) 1.01
C#CCOC(=O)[C@@H](C)Oc1ccc(Oc2ncc(Cl)cc2F)cc1 1.06
CN(C)c1ccc(N=NS(=O)(=O)[O-])cc1.[Na+] 1.03
Cc1ccc(C(C)NC(=O)[C@@H](NC(=O)OC(C)C)C(C)C)cc1 (some centres not stated) 0.956
N#Cc1ccc(CC(=NNC(=O)Nc2ccc(OC(F)(F)F)cc2)c2cccc(C(F)(F)F)c2)cc1 (mixture of isomers) 0.954
CN(C)C(=O)NC1CCCCCCC1 1.08
CCCCOCCOCCOCc1cc2c(cc1CCC)OCO2 1
C=CCO/N=C(\CCC)C1=C([O-])CC(C)(C)C(C(=O)OC)C1=O.[Na+] (configuration not stated) 0.982
N#Cc1cc(Cl)c(O)c(Cl)c1 1.08
O=C(O)CCCc1c[nH]c2ccccc12 0.96
CCCCOCCOC(=O)COc1ccc(Cl)cc1Cl 0.941
CCN(Cc1c(F)cccc1Cl)c1c([N+](=O)[O-])cc(C(F)(F)F)cc1[N+](=O)[O-] 0.864
CN(C)C(=O)Nc1ccc(Oc2ccc(Cl)cc2)cc1 0.874
CCS(=O)(=O)c1nnc(N(C)C(=O)NC)s1 1
COc1nc(C)nc(NC(=O)NS(=O)(=O)c2ccccc2OCCCl)n1 1
